According to PubChem BioAssay AID2597 (National Center for Advancing Translational Sciences (NCATS), 2010):
Inconclusive results are not listed. Where a call stands in place of a potency, no number is given. Calls of active or inactive are those of the source. The call rests on the fitted dose curve; in most records, active means well fitted curve in the direction sought with a large enough effect; inconclusive means small, poorly fitted or top-dose-only effect, or effect the other way, or another doubt; inactive means no such curve, though single readings can be large or run the other way.

The compounds below were run against Lysosomal acid glucosylceramidase (Homo sapiens) (UniProt P04062) (assay: qHTS Assay for Inhibitors and Activators of N370S glucocerebrosidase as a Potential Chaperone Treatment of Gaucher Disease: Purified N370S Glucocerebrosidase). Settings: purified N370S GC, 4-MU-glucoside fluorescence, 40 min; series mostly up to 76.9 µM.
Lysosomal acid glucosylceramidase (Homo sapiens), sequence (P04062 whole entry N409S): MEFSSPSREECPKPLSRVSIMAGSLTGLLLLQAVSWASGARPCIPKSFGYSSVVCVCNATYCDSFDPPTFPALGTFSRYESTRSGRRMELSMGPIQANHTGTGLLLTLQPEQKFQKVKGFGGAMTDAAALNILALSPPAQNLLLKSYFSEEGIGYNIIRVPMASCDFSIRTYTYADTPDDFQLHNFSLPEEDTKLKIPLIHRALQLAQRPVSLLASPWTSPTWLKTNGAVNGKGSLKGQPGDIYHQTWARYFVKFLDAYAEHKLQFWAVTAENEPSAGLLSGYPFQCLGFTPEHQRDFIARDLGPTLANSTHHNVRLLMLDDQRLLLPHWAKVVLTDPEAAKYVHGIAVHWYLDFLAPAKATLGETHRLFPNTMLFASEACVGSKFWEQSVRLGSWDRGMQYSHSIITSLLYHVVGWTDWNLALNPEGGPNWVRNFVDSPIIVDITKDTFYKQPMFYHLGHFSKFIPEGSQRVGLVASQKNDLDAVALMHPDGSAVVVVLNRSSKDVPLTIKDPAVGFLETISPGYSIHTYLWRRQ
Source text: NIH Chemical Genomics Center [NCGC] NIH Molecular Libraries Probe Production Centers Network [MLPCN] MLPCN Grant: MH086442-01 Assay Submitter (PI): Wei Zheng Glucocerebrosidase (GC) catalyzes the hydrolysis of beta-glucocerebroside to glucose and ceramide in lysosomes. Mutations in the glucocerebrosidase gene result in Gaucher disease, an autosomal recessive lysosomal storage disorder. Many of the mutations encountered in patients with Gaucher disease are missense alterations that may cause misfolding, decreased stability and/or mistrafficking of this lysosomal protein. […] These inhibitors include iminosugar analogs and three non-iminosugar inhibitors identified from a previous HTS of 62,000 compounds with the wild type recombinant enzyme. However, the enhancement of enzyme activity by the chaperone action of an enzyme inhibitor must be balanced against the direct inhibition of the enzyme. An enzyme activator could also function as a chaperone by binding to the enzyme and helping to correct its misfolding and mistrafficking. While activators for GC have not yet been identified, they may have better therapeutic potential than inhibitors. Therefore the discovery and development of chemical activators may provide a new strategy for the chaperone therapy. We have optimized a new assay using N370S mutant GC derived from the spleen of a Gaucher patient. […] In addition, the MLPCN compound library has expanded, which increases the chance of finding new and better probes. This assay characterizes compound activity using purified mutant enzyme instead of tissue homogenate. Compound activity differences may be due to the absence of endogenous cofactors found in tissue homogenate.
NCGC Assay Protocol Summary: This is a fluorogenic enzyme assay with 4-methylumbelliferyl-beta-D-glucopyranoside as the substrate and purified N370S glucocerebrosidase as the enzyme preparation. Upon the hydrolysis of this fluorogenic substrate, the resulting product, […] which can be detected by a standard fluorescence plate reader. Data were normalized to the controls for basal activity (without enzyme) and 100% activity (with enzyme). The AC50 values were determined from concentration-response data modeled with the standard Hill equation. Assay buffer: 50 mM citric acid (titrated with potassium phosphate to pH 5.0), 100 mM potassium chloride, 10 mM sodium chloride, 1 mM magnesium chloride, 0.01% Tween-20. 1536-well assay protocol: (1) Add 2 ul/well of glucocerebrosidase enzyme solution (5 nM final) (2) Add 23 nL compounds in DMSO solution. The final titration was 0.5 nM to 58 uM. (3) Add 2 ul of substrate (1 mM final) (4) Incubate at 37C for 40 min. (5) Add 2 ul stop solution (1M NaOH and 1M Glycine mixture, pH 10) (6) Detect the assay plate in a ViewLux plate reader (PerkinElmer) with Ex=365 nm and Em=440nm. Keywords: Glucocerebrosidase, beta-glucosidase, Gaucher Disease, pharmacological chaperone, chaperone therapy, high throughput screening, glucocerebrosidase inhibitor, MLSMR, MLSCN, NIH Roadmap, qHTS and NCGC
With `O=S(=O)(c1ccc2ccccc2c1)N1CCN(c2nc(-c3cccs3)nc3ccccc23)CC1` the Potency was “inactive”.
For `O=S(=O)(c1ccc(Cl)cc1)N1CCN(c2nc(-c3cccc(Br)c3)nc3ccccc23)CC1`, the Potency was “inactive”.
In the case of `Cc1cccc(S(=O)(=O)N2CCN(c3nc(-c4cccs4)nc4ccccc34)CC2)c1`, the Potency is reported as “inactive”.
In the case of `O=S(=O)(c1ccccc1)N1CCN(c2nc(-c3ccc(F)cc3)nc3cc(Cl)ccc23)CC1`, the Potency is reported as “inactive”.
With `Cc1cc(C)cc(N(CC(=O)NC2CCCCCC2)S(=O)(=O)c2c(C)[nH]c(=O)[nH]c2=O)c1` the Potency was 1.58 µM (active).
With `Cc1ccc(-c2nc(N3CCN(S(=O)(=O)c4ccc(F)cc4)CC3)c3ccc(Cl)cc3n2)cc1` the Potency was “inactive”.
With `O=S(=O)(c1cccs1)N1CCN(c2nc(-c3cccs3)nc3ccccc23)CC1` the Potency was “inactive”.
In the case of `COc1ccc(-c2nc(N3CCN(S(=O)(=O)c4ccc(F)cc4)CC3)c3ccccc3n2)cc1`, the Potency is reported as “inactive”.
For `COc1ccc(-c2nc(N3CCN(S(=O)(=O)c4ccccc4)CC3)c3ccccc3n2)cc1`, the Potency was “inactive”.
In the case of `N#Cc1ccc(S(=O)(=O)N2CCN(c3nc(-c4cccs4)nc4ccccc34)CC2)cc1`, the Potency is reported as “inactive”.
`S=C(NCCCc1cnc[nH]1)NCCCN(Cc1ccc(Cl)c(Cl)c1)c1ccc(Br)cn1` was tested, and the Potency was 2.51 µM (active).
In the case of `O=S(=O)(Cc1ccccc1)N1CCN(c2nc(-c3cccs3)nc3ccccc23)CC1`, the Potency is reported as “inactive”.
With `O=S(=O)(c1ccc(Cl)cc1)N1CCN(c2nc(Nc3cc(Cl)ccc3O)nc3ccccc23)CC1` the Potency was 14.1 µM (active).
For `O=S(=O)(c1ccccc1C(F)(F)F)N1CCN(c2nc(-c3cccs3)nc3ccccc23)CC1`, the Potency was “inactive”.
With `O=S(=O)(c1ccc(F)cc1)N1CCN(c2nc(-c3ccc(F)cc3)nc3cc(Cl)ccc23)CC1` the Potency was “inactive”.
For `CC(C)(C)c1ccc(S(=O)(=O)N2CCN(c3nc(-c4cccs4)nc4ccccc34)CC2)cc1`, the Potency was “inactive”.
`c1csc(-c2nc(NCC3CCCO3)c3ccccc3n2)c1` (centres undefined) was tested, and the Potency was “inactive”.
For `O=S(=O)(c1ccc2c(c1)OCCO2)N1CCN(c2nc(-c3cccs3)nc3ccccc23)CC1`, the Potency was “inactive”.
With `O=S(=O)(c1ccc(F)cc1)N1CCN(c2nc(-c3ccccc3)nc3cc(Cl)ccc23)CC1` the Potency was “inactive”.
For `O=S(=O)(c1ccc(F)cc1)N1CCN(c2nc(-c3cccs3)nc3cc(Cl)ccc23)CC1`, the Potency was “inactive”.
With `COc1ccc(-c2nc(N3CCN(S(=O)(=O)c4ccc(C)cc4)CC3)c3ccccc3n2)cc1` the Potency was “inactive”.
In the case of `O=S(=O)(c1ccc(Cl)cc1)N1CCN(c2nc(-c3cccs3)nc3ccccc23)CC1`, the Potency is reported as “inactive”.
With `COc1ccc(S(=O)(=O)N2CCN(c3nc(-c4cccs4)nc4ccccc34)CC2)cc1` the Potency was “inactive”.
`O=S(=O)(c1ccc2c(c1)OCCO2)N1CCN(c2nc(-c3ccccc3)nc3ccccc23)CC1` was tested, and the Potency was “inactive”.
In the case of `OCCNc1nc(-c2cccs2)nc2ccccc12`, the Potency is reported as “inactive”.
`O=S(=O)(c1cccc2ccccc12)N1CCN(c2nc(-c3cccs3)nc3ccccc23)CC1` was tested, and the Potency was “inactive”.
For `COc1cccc(S(=O)(=O)N2CCN(c3nc(-c4cccs4)nc4ccccc34)CC2)c1`, the Potency was “inactive”.
`Cc1ccccc1S(=O)(=O)N1CCN(c2nc(-c3cccs3)nc3ccccc23)CC1` was tested, and the Potency was “inactive”.
With `O=S(=O)(c1ccccc1Cl)N1CCN(c2nc(-c3cccs3)nc3ccccc23)CC1` the Potency was “inactive”.
With `O=S(=O)(c1ccc(Cl)cc1)N1CCN(c2nc(-c3ccc(F)cc3)nc3cc(Cl)ccc23)CC1` the Potency was “inactive”.
`O=S(=O)(c1ccc(Cl)cc1)N1CCN(c2nc(-c3ccc(Cl)cc3)nc3ccccc23)CC1` was tested, and the Potency was “inactive”.
In the case of `O=S(=O)(c1ccc(F)cc1)N1CCN(c2nc(-c3cccc(Br)c3)nc3ccccc23)CC1`, the Potency is reported as “inactive”.
For `CC(C)(C)C(=O)OCCNc1nc(-c2ccccc2)nc2ccccc12`, the Potency was 8.91 µM (active).
For `Cc1ccc(S(=O)(=O)N2CCN(c3nc(-c4ccc(F)cc4)nc4cc(Cl)ccc34)CC2)cc1`, the Potency was “inactive”.
With `O=C(c1ccc2c(c1)OCCO2)N1CCN(c2nc(-c3cccs3)nc3ccccc23)CC1` the Potency was “inactive”.
`Cc1ccc(S(=O)(=O)N2CCN(c3nc(-c4cccs4)nc4ccccc34)CC2)cc1` was tested, and the Potency was “inactive”.
With `CC(C)C(C)NC(=O)CSc1nc2scc(-c3ccco3)c2c(=O)n1-c1ccccc1` (centres undefined) the Potency was “inactive”.
For `NS(=O)(=O)c1ccc(S(=O)(=O)N2CCN(c3nc(-c4cccs4)nc4ccccc34)CC2)cc1`, the Potency was “inactive”.
`O=S(=O)(c1cccc(C(F)(F)F)c1)N1CCN(c2nc(-c3cccs3)nc3cc(Cl)ccc23)CC1` was tested, and the Potency was “inactive”.
